Results from PubChem BioAssay AID2384 (Southern Research Specialized Biocontainment Screening …, 2010).
About 1,100 (48%) of roughly 2,300 compounds were called active. The set was probably picked from earlier hits. The list shows a part of the results. Potency and affinity values are given separately. A number with no mark means an inactive call. How the calls were made is not given here.

Experiment: S. typhi counter-screen signal inhibition – fluorescence, 4 h, counter-screen for PhoP regulon inhibitor project, dose response (AID 2384)
Conditions: S. typhi GFP reporter counter-screen; series mostly up to 150 µM; inhibition: at the top concentration

Row | Structure (SMILES) | inhibition [%]
1 | CC1Cc2ccccc2N1C(=O)CN1C(=O)C(=O)N(Cc2ccccc2)C1=O (stereo not given) | -9.75
2 | Cc1c(/C=N/NC(=O)c2sc3ccccc3c2Cl)cnn1C | 10.8
3 | Cc1c(/C=N/NC(=O)c2ccc3c(c2)OCO3)cnn1C | 12.9
4 | N#CC1=C2N=C(N)c3ccccc3N2C2=C(C(=O)CCC2)C1c1cccc(Cl)c1 (stereo not given) | -19.9
5 | CC(C(=O)c1ccc2ccccc2c1)N1CCCCC1 (stereo not given) | 36.4
6 | c1ccc2oc(-c3ccc(Nc4nc(N5CCCCC5)nc(N5CCOCC5)n4)cc3)nc2c1 | 8.13
7 | CCOc1ccccc1NC1=NC2CS(=O)(=O)CC2S1 (stereo not given) | -10.3
8 | CC(C)c1cc(C(=O)Nc2ccc3c(c2)OCO3)no1 | 9.74
9 | CCOC(=O)c1sc(N)c(C(=O)OC)c1C | -13.7
10 | S=C1SCN(Cc2cccnc2)CN1Cc1cccnc1 | 25
11 | CC(OC(=O)Cc1coc2cc3c(cc12)CCC3)C(=O)NCc1ccc2c(c1)OCO2 (stereo not given) | 5.64
12 | Cc1ccc(NC(=O)CN(C)C(=O)Cn2ccsc2=N)cc1 | 27.2
13 | O=C(NC(C(=O)c1ccccc1)n1c(=O)cc[nH]c1=S)c1ccccc1 (stereo not given) | 16.6
14 | CCSc1nc(C)cc(C)c1S(=O)(=O)c1ccccc1C | 1.56
15 | CCN(CC)CCSc1nnc2c3ccccc3n(Cc3ccccc3)c2n1 | 16.3
16 | O=C1SC(c2ccccc2)=C/C1=C\N1CCCCC1 | 31.5
17 | Cc1cc(C)n(-c2nc3ccccc3nc2N2CCN(C(=O)c3ccc(F)cc3)CC2)n1 | 10.4
18 | O=C(CCNS(=O)(=O)c1cccc2nonc12)N1CCN(c2cccc(Cl)c2)CC1 | -12.9
19 | Cc1c(C=O)c2ccccn2c1C(=O)c1ccccc1 | 0.47
20 | CCCCC(=O)Nc1ccc2c(c1)C(=O)NC2=O | -15.3
21 | CCOC(=O)COc1cccc2c(=O)n(CC(=O)N3CCCCC3)ccc12 | 3.71
22 | COc1cccc(-c2cc(C(=O)O)[nH]n2)c1 | -27.4
23 | COc1nc(N(C#N)CC(N)=O)nc(N2CCCC2)n1 | -14.2

Row | Structure (SMILES) | inhibition [%]
24 | CCCCOc1ccc(CN=C(N)N)cc1Cl | 23.5
25 | COc1ccc(CSCCN)cc1Cl | 38
26 | CCOC(=O)c1c(CSC(=N)N)n(C)c2cc(Br)c(OC(C)=O)cc12 | 38.3
27 | COC(=O)c1cc(CSC(=N)N)ccc1OCCC(C)C | 3.72
28 | Cn1cnc2cc(NC(=O)c3cccs3)ccc21 | 28.9
29 | CCOC(=O)c1cccc(NC(=O)c2cccs2)c1 | -4.52
30 | CCN(CC)CCNc1nc(-c2ccc(OC)cc2)c(-c2ccc(OC)cc2)s1 | 27.2
31 | COc1ccc(CC(=O)N(Cc2cc3cc(OC)ccc3[nH]c2=O)C(C)C)cc1 | 17.3
32 | CC(=O)c1cccc(NC(=O)CCC2CCCC2)c1 | 27.3
33 | CCC(=O)Nc1nnc(-c2ccco2)o1 | 8.68
34 | Cc1cc(=O)n(CC(C)C)c(O)c1C#N | -31.6
35 | S=C1NCN(C2CCCCC2)CN1c1ccccc1 | 9.4
36 | CCc1nccc2c1[nH]c1ccccc12 | -35.1
37 | C=CCOc1ccc(-c2n[nH]c(=S)o2)cc1 | 18.3
38 | O=C1c2ccccc2C2=Nc3ccccc3SC(c3ccccc3F)C12 (stereo not given) | 12.1
39 | COc1ccc(NC2=Nc3ccccc3CC2)cc1 | 12.3
40 | Cc1cccc(NS(=O)(=O)c2ccc3c(c2)OCCO3)c1 | 1.33
41 | c1ccc(CNc2nc(-c3ccccn3)nc3ccccc23)cc1 | 12
42 | Cc1ccc(Cn2c(=N)c(C(=O)NCc3ccco3)cc3c(=O)n4ccccc4nc32)cc1 | 12
43 | CN(CCO)CC(O)Cn1cnc2c1c(=O)n(C)c(=O)n2C (stereo not given) (tested in a mixture with another compound) | 23.2
44 | COc1ccc(N2CCN(C(=O)c3cc4c(s3)-c3ccccc3S(=O)(=O)C4)CC2)cc1 | -5.98
45 | c1ccc(-c2nnc(-c3c[nH]c4ccccc34)nc2-c2ccccc2)cc1 | 3.86
46 | O=c1oc2ccccc2c(O)c1C(c1ccccn1)c1c(O)c2ccccc2oc1=O | -5.58

Row | Structure (SMILES) | inhibition [%]
47 | CC(C)(C)n1nc2c(c1NC(=O)Cc1cccs1)CSC2 | 4.74
48 | CCCCN(C)C(=O)c1ccc(S(=O)(=O)N2CCOCC2)cc1 | -3.07
49 | CN(C)CCCN(C(=O)c1cc2cc([N+](=O)[O-])ccc2s1)c1nc2cc3c(cc2s1)OCCO3 | -3.58
50 | COC(=O)c1ccc(S(=O)(=O)N2CCC(c3nc4ccccc4o3)CC2)cc1 | -17.6
51 | O=C(NCc1cccnc1)C1c2ccccc2C(=O)N1Cc1ccccc1 (stereo not given) | -11.2
52 | CCOC(=O)c1c(C)sc2c1N(C(C)=O)c1cc(Cl)ccc1S2 | 4.79
53 | NC(=O)c1c(NC(=O)CSc2nc(N)cc(=O)[nH]2)sc2c1CCCC2 | 5.04
54 | O=C(CC(=O)NCc1ccccc1)NCc1ccccc1 | -7.97
55 | CCOc1ccc(NC(=O)CN(C)C(=O)c2ccccc2CCc2ccccc2)cc1OCC | 1.33
56 | CCOCCCNC(=O)CN1CCN(Cc2ccccc2C)C1=O | -28.5
57 | COC(=O)C1C(=O)C2=C(CC1C)Nc1ccccc1NC2c1ccc(C)s1 (stereo not given) | -6.97
58 | CCc1nn(CCCN2CCN(c3cccc(Cl)c3)CC2)c(=O)n1CCOc1ccccc1 | 35
59 | Cc1nn(Cc2ccccc2Cl)c2sc(C(=O)Nc3ccccc3N3CCOCC3)cc12 | -13.9
60 | CN1C(=O)C2(Nc3ccccc3-c3nc4ccccc4n32)c2ccccc21 (stereo not given) | 15
61 | Oc1c(Br)cc(Br)cc1CNc1ccccn1 | 20.5
62 | CC(C)N=C1NN=C(c2ccc(F)cc2)CS1 | -1.84
63 | Cc1c(O)cccc1C(=O)N[C@@H](CSc1ccccc1)[C@H](O)CN1C[C@H]2CCCC[C@H]2C[C@H]1C(=O)NC(C)(C)C | 25.7
64 | COc1ccc(OCC(=O)Nc2ccc3c(c2)nc(CCN2CCC(C)CC2)n3C)cc1 | -8.27
65 | Cn1c(CN2CCCCC2)nc2cc(NS(=O)(=O)c3ccc(Cl)cc3)ccc21 | 29.6
66 | O=C(Nc1ccccc1)C1=C(O)CC(c2ccc(Cl)cc2)N2CCN=C12 (stereo not given) | -11
67 | O=c1c2cnn(-c3ccccc3)c2ncn1CCc1ccccc1 | 12.7
68 | COc1ccccc1NC(=O)Cn1nc(-c2ccncc2)nc1SCC(=O)NC1CCCC1 | 11.8
69 | O=C(NC(=O)c1ccccc1)OCC1CCCN2CCCCC12 (stereo not given) | -11.2

Row | Structure (SMILES) | inhibition [%]
70 | C=CCn1c(C)c(C(C)=O)c(SC)nc1=S | 5.5
71 | Nc1nonc1C(=O)NCCN=Cc1cc(Cc2ccccc2)cc(Br)c1O | 26
72 | CCN(CC)Cc1c(C(=O)N/N=C/c2cccs2)nnn1-c1nonc1N | 19.4
73 | CCOC(=O)c1c(C)[nH]c(C(=O)CN2C(=O)NC(C)(c3ccc4ccccc4c3)C2=O)c1C (stereo not given) | 6.12
74 | CCOC(=O)C(NC(=O)c1cccnc1)(Nc1cccc(C)n1)C(F)(F)F (stereo not given) | -9.61
75 | Nc1[nH]c(=O)ncc1F | -3.81
76 | O=C(Nc1cccnc1)c1cc(Br)c(Br)s1 | 17.9
77 | CCN(CC)Cc1c(C(=O)N/N=C/c2cccc3ccccc23)nnn1-c1nonc1N | -54.3
78 | COc1ccc(/C=N/NC(=O)c2cccnc2)cc1 | 17.4
79 | N#CCC(=O)N/N=C/c1ccccc1Cl | 7.9
80 | O=C(N/N=C/c1cccnc1)c1cccc(Cl)c1 | 32.1
81 | CCN(CC)S(=O)(=O)c1cc(NC(=O)C2Cc3ccccc3C(=O)O2)ccc1C (stereo not given) | 20.1
82 | Cc1ncc([N+](=O)[O-])n1CC(=O)NC1CCCC1 | 7.22
83 | CC(C)C(c1nnnn1Cc1ccccc1)N(CCCO)Cc1cc2cc3c(cc2[nH]c1=O)OCO3 (stereo not given) | 3.39
84 | COC(=O)c1ccc(CSc2ccc3nnc(-c4ccc(OC)c(OC)c4)n3n2)o1 | -14.4
85 | CCOc1ccc2nnnn2n1 | 11.9
86 | Cc1ccsc1/C=N/Nc1ccc(C(=O)O)cc1 | 30.1
87 | Cc1ccsc1/C=N/NC(=O)c1ccncc1 | 13.8
88 | CCOC(=O)C1Nc2c(F)cc(C)cc2C2c3ccccc3CC12 (stereo not given) | 2.54
89 | CC1(C)CC(=O)C(C=NCC2CCN(C(=O)Cc3ccccc3)CC2)=C(O)C1 | 3.43
90 | CC(C)c1ccc(NC(=O)CSc2nnc(-c3ccccn3)n2C)cc1 | -19.7
91 | Cc1ccc(/C=N/NC(=O)CSc2nc3ccccc3n2C)s1 | 12
92 | COc1ccc(NC(=O)CC2Sc3ncnn3C2=O)cc1 (stereo not given) | 24.8

Row | Structure (SMILES) | inhibition [%]
93 | COc1ccc(CCNC2CCCCC2)cc1 | -14.9
94 | O=Cc1cc(CCC(=O)O)ccc1O | 34.3
95 | CCOC(=O)c1ccc(NC(=O)c2cc3c(s2)CCC3)cc1 | 13
96 | CCOC(=O)c1ccc(NC(=O)CSc2nc(N3CCOCC3)nc(N3CCOCC3)n2)cc1 | 3.08
97 | CCCCOc1ccc(CN2CCC(O)CC2)cc1 | 37.8
98 | CCCCCCOc1ccc(N2C(=O)CC(SC(=NCC)NCC)C2=O)cc1 (stereo not given) | -11.7
99 | Cc1cc(C)n2nc(SCn3nnc4ccccc4c3=O)nc2n1 | 13.7
100 | O=C(CCNC(=O)c1ccco1)Nc1cccc(Br)c1 | 35
101 | Cc1ccc(NC(=O)CSc2ccc(-c3ccco3)nn2)cc1 | 29.4
102 | CCC1(CC)C(=O)NC(=O)NC1=Nc1cccc(OC)c1 | -22
103 | Cc1ccc(N2C(N)=C(C#N)C(c3cccnc3)C3=C2CC(C)(C)CC3=O)cc1 (stereo not given) | -10.7
104 | C=CCSc1nnc(NC(=O)CSc2nc3ccccc3o2)s1 | 21
105 | COc1ccccc1C(=O)NNC1=C(C(=O)C(F)(F)F)CCC1 | 36.3
106 | Cc1cc(C)c(-n2nnnc2SC(C)C)c(C)c1 | 22.1
107 | COc1cc2c(cc1OC)[C@H](Cc1ccc(O)cc1)NCC2 | 26.9
108 | Cc1cccc(N2CCN(C(=O)CCN3C(=S)NC(C)(C)CC3C)CC2)c1C (stereo not given) | -24
109 | COc1cc2c(cc1OC)CN(C(=O)CCCN1C(=O)c3ccccc3C1=O)CC2 | 14.8
110 | COc1ccc(C(=O)Oc2cc(C(=S)N3CCOCC3)ccc2OC)cc1 | -14.6
111 | Cc1c(-n2c(SCC(=O)C(C)(C)C)nc3ccccc3c2=O)c(=O)n(-c2ccccc2)n1C | 6.64
112 | NC(=O)c1cc(C(=O)c2ccc(Cl)cc2Cl)c[nH]1 | 36.3
113 | NC(=O)c1ccc[n+](CC(=O)c2cccc([N+](=O)[O-])c2)c1 | -22.5
114 | O=Cc1ccc(N2CCCCCC2)cc1 | 6.54
115 | CC(C)CN1CCN(Cc2cnc(N3CCOCC3)s2)CC1CCO (stereo not given) | -6.77
